Test results as given in PubChem BioAssay (NCATS).
Inconclusive results are not listed. Active and inactive are the calls of the source. Calls come from the whole dose curve; as a rule, active = well fitted inhibition curve with a large enough effect; inconclusive = small, poorly fitted or top-dose-only effect; inactive = flat fitted curve, though single readings scatter. Starred links: 1 amine or outer side, 2 acyl side, 3 side chain; linkers in the order of their positions; H or OH if unused. Positions of bridges follow the written chain, without caps; N, C: chain ends. Non-standard residues stand in square brackets, D forms with d. Residues, ends and D or L forms follow the SMILES beside them. Chains are numbered I, II in the order given. Actinocin(9to1) = Cc1c2oc3c(C)ccc(C(=O)[*:1])c3nc-2c(C(=O)[*:2])c(N)c1=O; NMeV = CN[CH](C(=O)O)C(C)C; Sar = CNCC(=O)O

Experiments:
[1] = system: CRL-7250; assay: Cytotoxic Profiling of Annotated Libraries Using Quantitative High-Throughput Screening (AID 1296008); details: Five cell lines viability, CellTiter-Glo ATP luminescence, 48-72 h; max response: active compounds read low
How it was run: (§1)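 Cells exposed to compounds for 48 or 72 hr at 37 degrees Celsius. Viability read as ATP-coupled luminescence with CellTiter-Glo after 10 min at room temperature.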

[2] = system: HEK293; assay: as above; details: Five cell lines viability, CellTiter-Glo ATP luminescence, 48-72 h; max response: active compounds read low
How it was run: as §1

[3] = system: HaCat; assay: as above; details: Five cell lines viability, CellTiter-Glo ATP luminescence, 48-72 h; max response: active compounds read low
How it was run: as §1

[4] = system: KB-3-1; assay: as above; details: Five cell lines viability, CellTiter-Glo ATP luminescence, 48-72 h; max response: active compounds read low
How it was run: as §1

[5] = system: NIH3T3; assay: as above; details: Five cell lines viability, CellTiter-Glo ATP luminescence, 48-72 h; max response: active compounds read low
How it was run: as §1

[6] = system: MCC-13; assay: qHTS assay to identify novel small-molecules to repurpose for Merkel cell carcinoma treatment (AID 1296009); details: MCC and control cell lines, CellTiter-Glo viability, 72 h; series mostly up to 46 µM
How it was run: (§2)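 CellTiter-Glo luminescence after 72 hr compound exposure at 37 degree celsius gave cell viability. Libraries NPC and MIPE were run as 8- and 11-point dose responses; RLUs normalized to DMSO (negative) and no-cell (cytotoxicity) controls.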

[7] = system: MCC-26; assay: as above; details: MCC and control cell lines, CellTiter-Glo viability, 72 h; series mostly up to 46 µM
How it was run: as §2

[8] = system: MKL-1; assay: as above; details: MCC and control cell lines, CellTiter-Glo viability, 72 h; series mostly up to 46 µM
How it was run: as §2

[9] = system: MKL-2; assay: as above; details: MCC and control cell lines, CellTiter-Glo viability, 72 h; series mostly up to 46 µM
How it was run: as §2

[10] = system: NIH3T3; assay: as above; details: MCC and control cell lines, CellTiter-Glo viability, 72 h; at 44.8 µM (top of the series) unless noted
How it was run: as §2

[11] = system: UISO; assay: as above; details: MCC and control cell lines, CellTiter-Glo viability, 72 h; series mostly up to 46 µM
How it was run: as §2

[12] = system: WaGa; assay: as above; details: MCC and control cell lines, CellTiter-Glo viability, 72 h; series mostly up to 46 µM
How it was run: as §2

[13] = system: HACAT; assay: as above; details: MCC and control cell lines, CellTiter-Glo viability, 72 h; at 44.8 µM (top of the series) unless noted
How it was run: as §2

[14] = system: HEK293T; assay: as above; details: MCC and control cell lines, CellTiter-Glo viability, 72 h; series mostly up to 44.8 µM
How it was run: as §2
% is set by controls: 0 for no effect and ±100 for the full control effect; potency is the fitted concentration of half-maximal effect.
Note: nearly all actives have a fitted effect of over 60% in size.

CC(C)N(CC[C@H](c1ccccc1)c1cc(CO)ccc1O)C(C)C
inactive: outcome [1] | max response [2] 0.962% | max response [3] -1.81% | outcome [4] | outcome [5] | Potency [6] | Potency [7] | Potency [8] | Potency [9] | outcome [10] | Potency [11] | Potency [12]

O=c1[nH]c(=O)n([C@H]2C[C@@H](O)[C@@H](CO)O2)cc1C=CBr
inactive: max response [1] -10.9% | max response [2] -1.26% | max response [3] -10.4% | outcome [4] | outcome [5] | Potency [6] | Potency [7] | Potency [8] | Potency [9] | outcome [10] | Potency [11] | Potency [12]

C[C@H](CCC(=O)O)[C@H]1CCC2C3C[C@H](O)[C@@H]4C[C@H](O)CC[C@]4(C)C3CC[C@@]21C (stereo not given in full)
inactive: max response [1] 3.11% | max response [2] 4.87% | max response [3] -16.1% | max response [4] 6.35% | outcome [5] | Potency [6] | Potency [7] | Potency [8] | Potency [9] | outcome [10] | Potency [11] | Potency [12]

C=Cc1c(C)c2cc3nc(cc4[nH]c(cc5nc(cc1[nH]2)C(C)=C5CCC(=O)O)c(CCC(=O)OC)c4C)[C@@]1(C)C3=CC=C(C(=O)OC)[C@H]1C(=O)OC
active: Potency [2] 11800 nM | Potency [7] 2960 nM | Potency [8] 46.9 nM | Potency [9] 41.8 nM | Potency [11] 469 nM
inactive: max response [1] 1.72% | outcome [3] | outcome [4] | max response [5] 4.13% | outcome [13]

C[C@@H](NCc1cc2ccccc2[nH]1)c1cccc2ccccc12
inactive: max response [1] 3.32% | max response [2] -2.05% | outcome [3] | max response [4] 3.8% | max response [5] 2.38% | outcome [13] | Potency [6] | Potency [8] | Potency [9] | Potency [11] | Potency [12]

CC(C)(O)Cn1c(NC(=O)c2ccc(-c3cn[nH]c3)s2)nc2cc(CN3CCOCC3)ccc21
active: Potency [1] 1660 nM | Potency [2] 526 nM | Potency [3] 1320 nM | Potency [4] 1050 nM | Potency [5] 2350 nM | Potency [6] 2960 nM | Potency [7] 4690 nM | Potency [8] 1180 nM | Potency [9] 14800 nM | Potency [11] 1870 nM

C=C1C[C@@]2(O)O[C@@]3(C[C@H]2C(C)C)[C@H](C)CC[C@H]13
inactive: max response [1] -11.2% | max response [2] 0.867% | outcome [3] | outcome [4] | max response [5] 2.78% | outcome [13] | Potency [6] | Potency [8] | Potency [9] | Potency [11] | Potency [12]

Cc1c2oc3c(C)ccc(C(=O)NC4C(=O)NC(C(C)C)C(=O)N5CCCC5C(=O)N(C)CC(=O)N(C)C(C(C)C)C(=O)OC4C)c3nc-2c(C(=O)NC2C(=O)NC(C(C)C)C(=O)N3CCCC3C(=O)N(C)CC(=O)N(C)C(C(C)C)C(=O)OC2C)c(N)c1=O (stereo not given) (I: TVP[Sar][NMeV] / II: TVP[Sar][NMeV]; ester I:1-I:C, II:1-II:C; linker I:N-II:N via Actinocin(9to1); configuration not given here)
inactive: max response [1] -99.9% | max response [2] -93.3% | max response [3] -104% | max response [5] -100% | Potency [6] | Potency [7] | Potency [8] | Potency [9] | Potency [11] | Potency [12]
active: Potency [4] 0.0662 nM

CON=C(C(=O)N[C@@H]1C(=O)N2C(C(=O)O)=C(CSC(=O)c3ccco3)CS[C@H]12)c1csc(N)n1
inactive: max response [1] 4.77% | outcome [2] | max response [3] 1.07% | outcome [4] | max response [5] -6.35% | Potency [14] | Potency [6] | Potency [7] | Potency [8] | Potency [9] | Potency [12]

COc1cc(OC)c(NC(=O)Nc2cc(C)on2)cc1Cl
inactive: max response [1] -0.274% | max response [2] -18.7% | outcome [3] | max response [4] 3.5% | max response [5] 2.83% | outcome [13] | Potency [6] | Potency [8] | Potency [9] | Potency [11] | Potency [12]

C=C1CCC2[C@](C)(CO)C(O)CC[C@]2(C)C1CC=C1C(=O)OCC1O (stereo not given in full)
inactive: max response [1] -1.23% | max response [2] -3.28% | max response [3] -3.92% | max response [4] 8.99% | max response [5] 3.77% | Potency [6] | Potency [7] | Potency [8] | Potency [9] | Potency [11] | Potency [12]

C[C@H](NCc1ccc2c(c1)nc(NC(=O)c1ccc(-c3cn[nH]c3)s1)n2CCc1ccccc1)C(C)(C)C
active: Potency [1] 1870 nM | Potency [2] 935 nM | Potency [3] 2960 nM | Potency [4] 1050 nM | Potency [5] 2640 nM | Potency [6] 10500 nM | Potency [7] 10500 nM | Potency [8] 2350 nM | Potency [9] 5900 nM | Potency [11] 6620 nM | Potency [12] 4690 nM

O=C(C=Cc1ccc(CN(CCO)CCc2c[nH]c3ccccc23)cc1)NO
active: Potency [1] 833 nM | Potency [2] 372 nM | Potency [3] 526 nM | Potency [4] 264 nM | Potency [5] 1050 nM | Potency [6] 1660 nM | Potency [7] 1180 nM | Potency [8] 418 nM | Potency [9] 105 nM | Potency [11] 1180 nM | Potency [12] 105 nM

N#CC(=C(O)c1ccc(Cl)cc1Cl)c1nc2cc(Cl)ccc2c(=O)[nH]1
inactive: max response [1] -6.32% | max response [2] 1.08% | max response [3] 4.62% | max response [4] 3.32% | max response [5] 1.52% | Potency [6] | Potency [7] | Potency [8] | Potency [9] | Potency [11] | Potency [12]
